Several values for one entry are separate records, joined by “and”; a condition that tells them apart may be missing. Equal values may be shown once. In all, about 5,500 compounds went through this assay and about 2,000 (36%) were called active. Another 18% or so got no clear call; they are omitted. Rule as the data show it: active = normalized growth mostly below about 0.91 (no sharp cut-off); inconclusive = no clear call, values can overlap the other calls; inactive = mostly above about 0.92. This is one part of the list.
Experiment: chemical genetic growth profiling, strain panel (AID 1159580);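 also: tested at 20 µM; growth read once vehicle control cultures reached saturation at 30 °C; 1 = growth at the plate median or of vehicle wells; lower values mean less growth of the strain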
Settings: S. cerevisiae deletion strains, growth OD

Measured: normalized growth

COC1CC(O[C@H]2CC[C@]3(C=O)C4CC[C@]5(C)C(C6=CC(=O)OC6)CC[C@]5(O)C4CC[C@]3(O)C2)OC(C)C1O (some centres not stated)
inactive: locus YAL013W, strain DEP1, active compounds read low 1.02 | locus YAL021C, strain ccr4, active compounds read low 0.938 | locus YAL026C, strain drs2, active compounds read low 1.02 | locus YAL030W, strain snc1, active compounds read low 0.978 | locus YBL061C, strain skt5, active compounds read low 0.99 | locus YBR009C, strain hhf1, active compounds read low 0.985 | locus YBR021W, strain FUR4, active compounds read low 1.01 | locus YBR023C, strain chs3, active compounds read low 0.967 | locus YBR171W, strain sec66, active compounds read low 1 | locus YBR229C, strain ROT2, active compounds read low 1.02 | locus YBR231C, strain swc5, active compounds read low 1 | locus YBR279W, strain paf1, active compounds read low 1 | locus YCL011C, strain gbp2, active compounds read low 0.961 | locus YCL016C, strain dcc1, active compounds read low 0.954 | locus YCL029C, strain bik1, active compounds read low 0.994 | locus YCL069W, strain vba3, active compounds read low 0.969 | locus YCR088W, strain abp1, active compounds read low 0.983 | locus YDL005C, strain med2, active compounds read low 0.969 | locus YDL035C, strain GPR1, active compounds read low 1.04 | locus YDL040C, strain nat1, active compounds read low 0.986 | locus YDL074C, strain BRE1, active compounds read low 1.09 | locus YDL101C, strain DUN1, active compounds read low 1.02 | locus YDL134C, strain PPH21, active compounds read low 1.02 | locus YDL185W, strain tfp1, active compounds read low 0.995 | locus YDL192W, strain arf1, active compounds read low 1.02 | locus YDR001C, strain nth1, active compounds read low 0.955 | locus YDR069C, strain doa4, active compounds read low 0.994 | locus YDR101C, strain arx1, active compounds read low 1.02 | locus YDR137W, strain rgp1, active compounds read low 0.975 | locus YDR159W, strain sac3, active compounds read low 1 | locus YDR162C, strain NBP2, active compounds read low 1.03 | locus YDR195W, strain ref2 0.914 | locus YDR297W, strain sur2, active compounds read low 0.999 | locus YDR318W, strain mcm21, active compounds read low 1.01 | locus YDR334W, strain swr1, active compounds read low 0.977 | locus YDR335W, strain msn5, active compounds read low 0.955 | locus YDR388W, active compounds read low 0.987 | locus YDR392W, strain spt3, active compounds read low 0.903 | locus YDR502C, strain sam2, active compounds read low 0.987 | locus YEL003W, strain gim4, active compounds read low 1.01 | locus YEL037C, strain rad23, active compounds read low 0.977 | locus YEL061C, strain CIN8 (second series), active compounds read low 0.981 | locus YER015W, strain faa2, active compounds read low 0.975 | locus YER016W, strain bim1, active compounds read low 0.983 | locus YER110C, active compounds read low 0.986 | locus YER111C, strain swi4, active compounds read low 0.994 | locus YER155C, strain BEM2 (second series), active compounds read low 1.01 | locus YER155C, strain BEM2, active compounds read low 1.01 | locus YER167W, strain BCK2, active compounds read low 1.03 | locus YFR010W, strain ubp6, active compounds read low 1 | locus YGL078C, strain dbp3, active compounds read low 0.992 | locus YGL086W, strain mad1, active compounds read low 0.998 | locus YGL167C, strain pmr1, active compounds read low 0.976 | locus YGL173C, strain kem1, active compounds read low 0.992 | locus YGL227W, strain vid30, active compounds read low 0.987 | locus YGL240W, strain doc1, active compounds read low 1 | locus YGL248W, strain PDE1, active compounds read low 1.01 | locus YGL253W, strain hxk2, active compounds read low 0.997 | locus YGR078C, strain PAC10, active compounds read low 1.02 | locus YGR135W, strain pre9, active compounds read low 0.981 | locus YGR229C, strain SMI1, active compounds read low 1.04 | locus YGR252W, strain gcn5, active compounds read low 0.949 | locus YHR013C, strain ard1, active compounds read low 0.934 | locus YHR027C, strain rpn1, active compounds read low 0.97 | locus YHR030C, strain SLT2, active compounds read low 1.02 and 0.984 | locus YHR079C, strain IRE1 (second series), active compounds read low 0.998 | locus YHR079C, strain IRE1, active compounds read low 1.01 | locus YHR094C, strain hxt1, active compounds read low 0.984 | locus YHR129C, strain ARP1, active compounds read low 1.02 | locus YHR142W, strain chs7, active compounds read low 0.918 | locus YHR200W, strain rpn10, active compounds read low 0.992 | locus YIL066C, strain RNR3, active compounds read low 1.05 | locus YIL073C, strain SPO22, active compounds read low 1.01 | locus YIL125W, strain kgd1, active compounds read low 1 | locus YIR030C, strain dcg1, active compounds read low 0.993 | locus YJL092W, strain hpr5, active compounds read low 0.985 | locus YJL095W, strain BCK1 (second series), active compounds read low 0.987 | locus YJL095W, strain BCK1, active compounds read low 1.04 and 0.985 | locus YJL115W, strain asf1, active compounds read low 0.964 | locus YJL129C, strain trk1, active compounds read low 0.958 | locus YJL134W, strain LCB3, active compounds read low 1.01 | locus YJL154C, strain vps35, active compounds read low 0.967 | locus YJL164C, strain tpk1, active compounds read low 0.99 | locus YJL166W, strain qcr8, active compounds read low 0.996 | locus YJL168C, strain set2, active compounds read low 0.994 | locus YJL187C, strain SWE1 (second series), active compounds read low 1.02 | locus YJR066W, strain TOR1, active compounds read low 0.904 | locus YKL009W, strain mrt4, active compounds read low 1.04 | locus YKL068W, active compounds read low 1 | locus YKL085W, strain MDH1 (second series), active compounds read low 1 | locus YKL085W, strain MDH1, active compounds read low 1 | locus YKL160W, strain elf1, active compounds read low 0.962 | locus YKL190W, strain CNB1, active compounds read low 1.02 | locus YKR001C, strain vps1, active compounds read low 0.992 | locus YKR026C, strain gcn3, active compounds read low 0.987 | locus YKR091W, strain srl3, active compounds read low 0.968 | locus YLL001W, strain dnm1, active compounds read low 0.963 | locus YLL026W, active compounds read low 0.982 | locus YLL041C, strain sdh2, active compounds read low 0.971 | locus YLR027C, strain aat2, active compounds read low 1.02 | locus YLR039C, strain RIC1, active compounds read low 1.08 | locus YLR058C, strain SHM2, active compounds read low 1.03 | locus YLR102C, strain apc9, active compounds read low 0.996 | locus YLR113W, strain HOG1, active compounds read low 1.02 | locus YLR221C, strain rsa3, active compounds read low 1.02 | locus YLR258W, strain gsy2, active compounds read low 0.962 | locus YLR262C, strain YPT6 (second series), active compounds read low 1.01 | locus YLR262C, strain YPT6, active compounds read low 1.11 | locus YLR268W, strain sec22, active compounds read low 1.02 | locus YLR320W, strain mms22, active compounds read low 1.03 | locus YLR330W, strain CHS5, active compounds read low 1.02 | locus YLR342W, strain FKS1 (second series), active compounds read low 1.06 | locus YLR342W, strain FKS1, active compounds read low 1 | locus YLR357W, strain rsc2, active compounds read low 0.95 | locus YLR370C, strain arc18, active compounds read low 0.98 | locus YLR371W, strain rom2, active compounds read low 1.01 | locus YLR384C, strain iki3, active compounds read low 0.969 | locus YLR418C, strain cdc73, active compounds read low 0.958 | locus YML016C, strain PPZ1, active compounds read low 1.02 | locus YML032C, strain rad52, active compounds read low 0.994 | locus YML120C, strain ndi1, active compounds read low 0.947 | locus YML124C, strain tub3, active compounds read low 0.997 | locus YMR058W, strain fet3, active compounds read low 0.992 | locus YMR078C, strain ctf18, active compounds read low 0.99 | locus YMR125W, strain sto1, active compounds read low 0.926 | locus YMR129W, active compounds read low 0.989 | locus YMR205C, strain PFK2, active compounds read low 0.984 | locus YMR223W, strain ubp8, active compounds read low 0.995 | locus YMR231W, strain pep5, active compounds read low 1 | locus YMR307W, strain GAS1, active compounds read low 1.16 | locus YNL067W, strain RPL9B, active compounds read low 1 | locus YNL071W, strain lat1, active compounds read low 0.967 | locus YNL183C, strain NPR1, active compounds read low 0.927 | locus YNL209W, strain ssb2, active compounds read low 0.984 | locus YNL233W, strain BNI4, active compounds read low 1.02 | locus YNL248C, strain rpa49, active compounds read low 0.904 | locus YNL250W, strain rad50, active compounds read low 0.972 | locus YNL271C, strain bni1, active compounds read low 1.01 | locus YNL298W, strain CLA4, active compounds read low 0.998 | locus YNL307C, strain MCK1, active compounds read low 0.998 | locus YNL322C, strain KRE1 (second series), active compounds read low 0.971 | locus YNL322C, strain KRE1, active compounds read low 1.02 | locus YNR049C, strain mso1, active compounds read low 0.951 | locus YNR052C, strain pop2, active compounds read low 0.988 | locus YOL012C, strain htz1 0.64 | locus YOL147C, strain pex11, active compounds read low 0.987 | locus YOR001W, strain rrp6, active compounds read low 0.989 | locus YOR061W, strain CKA2, active compounds read low 1.05 | locus YOR069W, strain VPS5, active compounds read low 1.02 | locus YOR070C, strain gyp1, active compounds read low 1 | locus YOR080W, strain dia2, active compounds read low 0.991 | locus YOR083W, strain WHI5, active compounds read low 0.973 | locus YOR106W, strain vam3, active compounds read low 0.922 | locus YOR136W, strain idh2, active compounds read low 0.958 | locus YOR144C, strain elg1, active compounds read low 0.989 | locus YOR184W, strain ser1, active compounds read low 1.04 | locus YOR231W, strain MKK1, active compounds read low 1.01 | locus YOR265W, strain rbl2, active compounds read low 0.997 | locus YOR270C, strain vph1, active compounds read low 1.08 | locus YOR290C, strain snf2, active compounds read low 0.888 | locus YOR316C, strain cot1, active compounds read low 0.984 | locus YPL051W, strain arl3, active compounds read low 0.992 | locus YPL055C, strain LGE1, active compounds read low 1.06 | locus YPL078C, strain atp4, active compounds read low 0.927 | locus YPL106C, strain sse1, active compounds read low 0.966 | locus YPL240C, strain hsp82, active compounds read low 0.988 | locus YPL256C, strain CLN2, active compounds read low 1.01 | locus YPR119W, strain clb2, active compounds read low 0.992 | locus YPR141C, strain kar3, active compounds read low 0.992 | locus YPR163C, strain tif3, active compounds read low 0.993 | locus YPR167C, strain met16, active compounds read low 0.987 | strain wtn01, active compounds read low 1.01

From PubChem BioAssay AID1159580 (chemical genetic matrix, 2015)
